From PubChem BioAssay (NCATS)
Records with an inconclusive call do not appear. Activity calls are given as the source filed them. Calls follow the shape of the dose curve; as a rule, active = well fitted cell-killing curve with a large enough effect; inconclusive = small, poorly fitted or top-dose-only effect, or effect the other way; inactive = flat fitted curve, though single readings scatter.

Columns and labels:
Assay in all cases: Primary qHTS to identify gynecologic anti-cancer compounds using libraries of approved drugs and bioactive compounds (AID 1345084); also: nearly all actives have a fitted effect of over 55% in size
C33A = settings: Gynecologic cancer cell panel viability, ATPlite luminescence, 48 h; series mostly up to 57.5 µM
Method in brief: (§1)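 48 h compound exposure at 37 C, 5% CO2; five-point qHTS. ATPlite luminescence readout of cell ATP.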

CAOV3 = settings: Gynecologic cancer cell panel viability, ATPlite luminescence, 48 h; series mostly up to 57.5 µM
Method in brief: as §1

CASKI = settings: Gynecologic cancer cell panel viability, ATPlite luminescence, 48 h; series mostly up to 57.5 µM
Method in brief: as §1

Es-2 = settings: Gynecologic cancer cell panel viability, ATPlite luminescence, 48 h; series mostly up to 57.5 µM
Method in brief: as §1

HeLa = settings: Gynecologic cancer cell panel viability, ATPlite luminescence, 48 h; series mostly up to 57.5 µM
Method in brief: as §1

Hek293T = settings: Gynecologic cancer cell panel viability, ATPlite luminescence, 48 h, control line for the selectivity index; series mostly up to 57.5 µM
Method in brief: as §1
% is scaled to controls: 0 for no effect and ±100 for the full control effect.

CC(=O)N1CCN(NC(=O)c2ccc(F)cc2)CC1
inactive: Potency (C33A) | Potency (CAOV3) | Potency (CASKI) | Potency (Es-2) | Potency (HeLa) | Potency (Hek293T)

CC1=CC(=O)C2C(C)(C)CC(O)CC2(C)C1CO (stereo not drawn)
inactive: Potency (C33A) | Potency (CAOV3) | Potency (CASKI) | Potency (Es-2) | Potency (HeLa) | Potency (Hek293T)

Cc1cn2c(N)c(Cl)cc(C(=O)NCC3CCN(CC(C)C)CC3)c2n1
inactive: Potency (C33A) | Potency (CAOV3) | Potency (CASKI) | Potency (Es-2) | Potency (HeLa) | Potency (Hek293T)

C=C1C[C@]23C[C@H]1CC[C@H]2[C@]1(C)CCC[C@@]2(CO)C(=O)O[C@H]([C@H]21)[C@@H]3O
inactive: Potency (C33A) | Potency (CAOV3) | Potency (CASKI) | Potency (Es-2) | Potency (HeLa) | Potency (Hek293T)

C=C1C2(CCC(=O)OC2(C)C)CC(OC(=O)/C(C)=C/C)C2(C)C13OC14C(=O)OC(C)(C(=O)C12C(=O)OC4C)C3OC(C)=O (stereo not drawn)
inactive: Potency (C33A) | Potency (CAOV3) | Potency (CASKI) | Potency (Es-2) | Potency (HeLa) | Potency (Hek293T)

CC(O)(CC(=O)O)CC(=O)O[C@@H]1[C@@H](O)[C@H](OCCc2ccccc2)O[C@H](CO)[C@H]1O (stereo partly drawn)
inactive: Potency (C33A) | Potency (CAOV3) | Potency (CASKI) | Potency (Es-2) | Potency (HeLa) | Potency (Hek293T)

Cc1ncc([N+](=O)[O-])n1CC(O)CN1CCOCC1 (stereo not drawn)
inactive: Potency (C33A) | Potency (CAOV3) | Potency (CASKI) | Potency (Es-2) | Potency (HeLa) | Potency (Hek293T)

O=C(c1ccccn1)c1cnn2c(-c3ccncc3)ccnc12
inactive: Potency (C33A) | Potency (CAOV3) | Potency (CASKI) | Potency (Es-2) | Potency (HeLa) | Potency (Hek293T)

O=C(O)CCc1cc2ccoc2cc1O[C@@H]1O[C@H](CO[C@@H]2OC[C@](O)(CO)[C@H]2O)[C@@H](O)[C@H](O)[C@H]1O
inactive: Potency (C33A) | Potency (CAOV3) | Potency (CASKI) | Potency (Es-2) | Potency (HeLa) | Potency (Hek293T)

CC(=O)O[C@@H]1C[C@@]23C[C@@]24CC[C@H](OC2OC[C@@H](O)[C@H](O)[C@H]2O)C(C)(C)[C@@H]4CC[C@H]3[C@]2(C)CC3OC4(C[C@@H](C)C3[C@@]12C)OCC1(C)OC14 (stereo partly drawn)
inactive: Potency (C33A) | Potency (CAOV3) | Potency (CASKI) | Potency (Es-2) | Potency (HeLa) | Potency (Hek293T)

COC(=O)C1=CO[C@@H](O[C@@H]2O[C@H](CO)[C@@H](O)[C@H](O)[C@H]2O)[C@@H]2[C@@H](C)[C@@H](O)C[C@H]12
inactive: Potency (C33A) | Potency (CAOV3) | Potency (CASKI) | Potency (Es-2) | Potency (HeLa) | Potency (Hek293T)

C/C=C(\C)C(=O)O[C@@H]1CC2[C@@H](CC=C3C[C@@H](O[C@H]4C[C@H](OC)[C@H](O[C@H]5C[C@H](OC)[C@H](O[C@H]6C[C@H](OC)[C@H](O[C@H]7C[C@@H](OC)[C@H](O[C@@H]8O[C@H](CO)[C@@H](O)[C@H](O)[C@H]8O)[C@@H](C)O7)[C@@H](C)O6)[C@@H](C)O5)[C@@H](C)O4)CC[C@@]32C)[C@@]2(O)CC[C@H](C(C)=O)[C@@]12C (stereo partly drawn)
inactive: activity change, negative = cytotoxicity (C33A) 1.71% [at 6.55 µM] | activity change, negative = cytotoxicity (CAOV3) -0.474% [at 6.55 µM] | activity change, negative = cytotoxicity (CASKI) -0.911% [at 6.55 µM] | activity change, negative = cytotoxicity (Es-2) -1.08% [at 6.55 µM] | activity change, negative = cytotoxicity (HeLa) -14.4% [at 6.55 µM] | activity change, negative = cytotoxicity (Hek293T) 11.8% [at 6.55 µM]

CC1NC(=O)C(Cc2c[nH]c3ccccc23)NC1=O (stereo not drawn)
inactive: Potency (C33A) | Potency (CAOV3) | Potency (CASKI) | Potency (Es-2) | Potency (HeLa) | Potency (Hek293T)

CC(=O)O[C@H](C[C@@H](C)[C@H]1C(=O)[C@H](O)[C@@]2(C)[C@@H]3CCC4C(C)(C)[C@@H](O[C@@H]5OC[C@H](O)[C@H](O)[C@H]5O)CC[C@@]45C[C@@]35CC[C@]12C)[C@@H]1OC1(C)C (stereo partly drawn)
inactive: Potency (C33A) | Potency (CAOV3) | Potency (CASKI) | Potency (Es-2) | Potency (HeLa) | Potency (Hek293T)

CCNC(=O)[C@@H]1CCCN1C(=O)[C@H](CCCN=C(N)N)NC(=O)[C@H](CC(C)C)NC(=O)[C@@H](C)NC(=O)[C@H](Cc1ccc(O)cc1)NC(=O)[C@H](CO)NC(=O)[C@H](Cc1c[nH]c2ccccc12)NC(=O)[C@H](Cc1cnc[nH]1)NC(=O)[C@@H]1CCC(=O)N1
inactive: Potency (C33A) | Potency (CAOV3) | Potency (CASKI) | Potency (Es-2) | Potency (HeLa) | Potency (Hek293T)

C/C=C(/C)C(=O)O[C@H]1C=C(C)C[C@H](OC(=O)c2ccc(O)cc2)C2[C@](O)(C(C)C)CC[C@@]21C (stereo partly drawn)
inactive: Potency (C33A) | Potency (CAOV3) | Potency (CASKI) | Potency (Es-2) | Potency (HeLa) | Potency (Hek293T)

COc1c(C)c(C(=O)c2ccc(N)c(C(=O)O)c2)n2ccccc12
inactive: Potency (C33A) | Potency (CAOV3) | Potency (CASKI) | Potency (Es-2) | Potency (HeLa) | Potency (Hek293T)

C[C@@H]1C/C=C/C=C\C=C\C=C\[C@H](O[C@@H]2O[C@H](C)[C@@H](O)[C@H](N)[C@@H]2O)C[C@@H]2O[C@](O)(C[C@@H](O)C[C@H]3O[C@@H]3/C=C/C(=O)O1)C[C@H](O)[C@H]2C(=O)O
inactive: Potency (C33A) | Potency (CAOV3) | Potency (CASKI) | Potency (Es-2) | Potency (HeLa) | Potency (Hek293T)

C/C=C(\C)C(=O)OC[C@H]1O[C@H](O[C@H]2O[C@H](CO)[C@@H](OC(=O)/C(C)=C/C)[C@H](O)[C@H]2O[C@@H]2O[C@H](CO)[C@@H](O)[C@H](O)[C@H]2O)[C@H](O[C@@H]2O[C@H](CO)[C@@H](O)[C@H](O)[C@H]2O)[C@@H](O)[C@@H]1O
inactive: activity change, negative = cytotoxicity (C33A) 3.37% [at 11.6 µM] | activity change, negative = cytotoxicity (CAOV3) 17% [at 11.6 µM] | activity change, negative = cytotoxicity (CASKI) 6.41% [at 11.6 µM] | activity change, negative = cytotoxicity (Es-2) 10.5% [at 11.6 µM] | activity change, negative = cytotoxicity (HeLa) 13.4% [at 11.6 µM] | activity change, negative = cytotoxicity (Hek293T) 8.94% [at 11.6 µM]

CCOC(=O)c1c(C)nn(-c2cccc([N+](=O)[O-])c2)c1C
inactive: Potency (C33A) | Potency (CAOV3) | Potency (CASKI) | Potency (Es-2) | Potency (HeLa) | Potency (Hek293T)

CCc1c(CC(N)=O)c2cc(OCCCP(=O)(O)O)ccc2n1Cc1ccccc1
inactive: Potency (C33A) | Potency (CAOV3) | Potency (CASKI) | Potency (Es-2) | Potency (HeLa) | Potency (Hek293T)

O=C(O[C@@H]1O[C@H](CO)[C@@H](O)[C@H](O)[C@H]1O)c1c(O)cc(O)cc1/C=C/c1ccccc1
inactive: Potency (C33A) | Potency (CAOV3) | Potency (CASKI) | Potency (Es-2) | Potency (HeLa) | Potency (Hek293T)

O=C1C[C@@H](c2ccc(O)cc2)Oc2cc(O)ccc21
inactive: Potency (C33A) | Potency (CAOV3) | Potency (CASKI) | Potency (Es-2) | Potency (HeLa) | Potency (Hek293T)

CC1=C2C(=O)C=C(CO)[C@@H]2[C@H]2OC(=O)[C@H](C)[C@@H]2[C@@H](O)C1
inactive: Potency (C33A) | Potency (CAOV3) | Potency (CASKI) | Potency (Es-2) | Potency (HeLa) | Potency (Hek293T)

N[C@@H](CC(=O)N1CCn2c(nnc2C(F)(F)F)C1)Cc1[nH]nc2c(F)c(F)ccc12
inactive: Potency (C33A) | Potency (CAOV3) | Potency (CASKI) | Potency (Es-2) | Potency (HeLa) | Potency (Hek293T)

CC/C=C/CC1=C(CCCCCCCC(=O)O)CCC1=O
inactive: Potency (C33A) | Potency (CAOV3) | Potency (CASKI) | Potency (Es-2) | Potency (HeLa) | Potency (Hek293T)

CC(=O)NC(C(=O)OC1CCC(C)(C)C2CC=C3C(=O)OCC3(O)C12C)C(C)C (stereo not drawn)
inactive: Potency (C33A) | Potency (CAOV3) | Potency (CASKI) | Potency (Es-2) | Potency (HeLa) | Potency (Hek293T)

COc1cc(C2OCC3C(c4ccc(OC5OC(CO)C(O)C(O)C5O)c(OC)c4)OCC23)ccc1O (stereo not drawn)
inactive: Potency (C33A) | Potency (CAOV3) | Potency (CASKI) | Potency (Es-2) | Potency (HeLa) | Potency (Hek293T)

COC1=Cc2c(nc3n(c2=O)C(C)C(=O)NC3(O)C(C)C)OC=C1 (stereo not drawn)
inactive: Potency (C33A) | Potency (CAOV3) | Potency (CASKI) | Potency (Es-2) | Potency (HeLa) | Potency (Hek293T)

NCCCC[C@H](NC(=O)[C@@H]1Cc2ccccc2CN1C(=O)CCC(=O)c1ccccc1)C(=O)NCC(c1ccccc1)c1ccccc1
inactive: Potency (C33A) | Potency (CAOV3) | Potency (CASKI) | Potency (Es-2) | Potency (HeLa) | Potency (Hek293T)

C[C@H]1CC[C@@]2(OC1)O[C@H]1CC3C4CC=C5C[C@H](O)C[C@@H](O[C@@H]6O[C@@H](C)[C@H](O)[C@@H](O)[C@H]6O[C@@H]6O[C@@H](C)[C@H](O)[C@@H](O)[C@H]6O)[C@]5(C)C4CC[C@]3(C)[C@H]1[C@@H]2C (stereo partly drawn)
inactive: Potency (C33A) | Potency (CAOV3) | Potency (CASKI) | Potency (Es-2) | Potency (HeLa) | Potency (Hek293T)

O=C1CC(c2ccc([N+](=O)[O-])cc2)=NN1c1ccccc1
inactive: Potency (C33A) | Potency (CAOV3) | Potency (CASKI) | Potency (Es-2) | Potency (HeLa) | Potency (Hek293T)

C=C1CC2[C@]3(C)C(=C(O)C(=O)[C@@]2(C)[C@]2(C(=O)OC)C(=O)C(C)OC(=O)[C@@]12C)C(C)(C)C(=O)CC3O (stereo partly drawn)
inactive: Potency (C33A) | Potency (CAOV3) | Potency (CASKI) | Potency (Es-2) | Potency (HeLa) | Potency (Hek293T)

C=C1CCC2[C@@](C)(C=O)CCC[C@]2(C)[C@H]1CC/C(C)=C/CO (stereo partly drawn)
inactive: Potency (C33A) | Potency (CAOV3) | Potency (CASKI) | Potency (Es-2) | Potency (HeLa) | Potency (Hek293T)

COc1cc2c(cc1O)C1(OC)Cc3ccc4c(c3C1N(C)CC2)OCO4 (stereo not drawn)
inactive: Potency (C33A) | Potency (CAOV3) | Potency (CASKI) | Potency (Es-2) | Potency (HeLa) | Potency (Hek293T)

CC1(C)CC[C@]2(C(=O)O)CC[C@]3(C)C(=CCC4[C@@]5(C)C[C@H](O)[C@H](O[C@@H]6OC[C@H](O)[C@H](O)[C@H]6O)[C@@](C)(CO)C5CC[C@]43C)[C@@H]2C1 (stereo partly drawn)
inactive: Potency (C33A) | Potency (CAOV3) | Potency (CASKI) | Potency (Es-2) | Potency (HeLa) | Potency (Hek293T)

C=C1CC23CC1(O)CCC2C1=CC2OC(=O)C(C)(C2O)C1C3C(=O)O (stereo not drawn)
inactive: Potency (C33A) | Potency (CAOV3) | Potency (CASKI) | Potency (Es-2) | Potency (HeLa) | Potency (Hek293T)

COc1cc(N2CCC(O)CC2)ccc1Nc1cc(Nc2ccccc2S(=O)(=O)C(C)C)c2cc[nH]c2n1
inactive: Potency (C33A) | Potency (CAOV3) | Potency (CASKI) | Potency (Es-2) | Potency (HeLa) | Potency (Hek293T)
